Data reported in PubChem BioAssay (EPA / NIEHS).
Results filed as inconclusive are left out. Activity calls are given as the source filed them. The calls were made as follows: active = hit-call score of the fitted dose curve at least 0.9, where 1 is the maximum; inconclusive = response in the unintended direction; inactive = score below 0.9.

These molecules were tested against Glycogen synthase kinase-3 beta (Homo sapiens) (UniProt P49841) (assay: NVS_ENZ_hGSK3b: NovaScreen (NVS) Enzymatic Assay for human Glycogen Synthase Kinase-3 beta (GSK3b) (AID 2283165)).
Chain of Glycogen synthase kinase-3 beta (Homo sapiens) (P49841 whole entry, looked up): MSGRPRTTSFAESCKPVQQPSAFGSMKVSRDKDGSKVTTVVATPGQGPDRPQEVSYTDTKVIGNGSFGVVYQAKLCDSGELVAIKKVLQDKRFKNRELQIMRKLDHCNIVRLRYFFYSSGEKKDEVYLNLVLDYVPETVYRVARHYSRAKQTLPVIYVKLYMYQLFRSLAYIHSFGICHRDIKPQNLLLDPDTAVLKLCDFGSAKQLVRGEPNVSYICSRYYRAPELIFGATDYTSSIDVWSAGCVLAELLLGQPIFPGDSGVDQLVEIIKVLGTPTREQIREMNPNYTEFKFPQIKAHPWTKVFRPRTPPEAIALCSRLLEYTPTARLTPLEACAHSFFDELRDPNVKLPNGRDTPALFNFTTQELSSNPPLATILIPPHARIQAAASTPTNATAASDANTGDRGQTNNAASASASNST
Experimental: NVS_ENZ_hGSK3b is a biochemical, single-readout assay that uses extracted gene-proteins in a cell-free assay. Measurements were taken 1 hour after chemical dosing in a 384-well plate.NVS_ENZ_hGSK3b is one of one assay component(s) measured or calculated from the NVS_ENZ_hGSK3b assay. It is designed to make measurements of enzyme activity, a form of enzyme reporter, as detected with fluorescence intensity signals by Fluorescence and electrophoretic mobility shift technology.Data from the assay component NVS_ENZ_hGSK3b was analyzed into 1 assay endpoint. This assay endpoint, NVS_ENZ_hGSK3b, was analyzed in the positive analysis fitting direction relative to DMSO as the negative control and baseline of activity. Using a type of enzyme reporter, loss-of-signal activity can be used to understand changes in the enzymatic activity as they relate to the gene GSK3B. Furthermore, this assay endpoint can be referred to as a primary readout, because this assay has produced multiple assay endpoints where this one serves a enzymatic activity function. To generalize the intended target to other relatable targets, this assay endpoint is annotated to the kinase intended target family, where the subfamily is serine/threonine kinase.
Binding assays used specific radioligands (tritiated, iodinated) with non-radioactive competitive displacement ligands in agonist or antagonist protocols (as indicated) and various reference compounds and inhibitors to titrate specific binding to receptors and transporters. Most enzyme assays (CYPs, kinases, phosphatases, proteases, HDACs) used recombinant protein and specific substrates (fluorescence mostly, some colorimetric and radioactive) and inhibitors, followed by a biochemical separation of substrate and product. All assays for the biochemical HTS were initially run in duplicate at a single concentration (10 uM for CYP450 assays and 25 uM for all others). Assay-chemical combinations meeting a pre-defined threshold (e.g., 30% inhibition and other criteria defined below) were then run in singleton concentration-response format with maximum concentration of 20 uM for CYPs and 50 uM for all others. Each assay was run with positive and negative controls, and concurrent controls on every plate. The follow-up (secondary) screen tested active chemical-pairs in concentration series, as well as a few additional assays not tested in the primary screen, some selected negative inactives, and several cases re-run in the concentration series for confirmatory purposes.

Compound	outcome	AC50
NC(=O)Cn1c(=O)cc(CCN2CCN(c3nccc4sccc34)CC2)c2ccc(F)cc21	inactive	–
CC(C)c1ccc(C(=O)N=C(N)N)cc1S(C)(=O)=O	inactive	–
NCCO	inactive	–
Nc1ccccc1N	–	22.3 µM (active)
O=C(OCCCCCOC(=O)c1ccccc1)c1ccccc1	inactive	–
FC(F)(F)C(F)(F)C(F)(F)C(F)(F)C(F)(F)C(F)(F)CCI	inactive	–
O=c1c(O)c(-c2ccc(O)c(O)c2)oc2cc(O)cc(O)c12	–	0.073 µM (active)
O=[N+]([O-])C(CO)(CO)CO	inactive	–
CCCc1cc(=O)[nH]c(=S)[nH]1	inactive	–
Cc1ccc(N(C)C)cc1	inactive	–
CC(=O)C(C)=CC1C(C)=CCCC1(C)C (centres undefined)	inactive	–
CCc1c(C(=O)NN2CCCCC2)nn(-c2ccc(Cl)cc2Cl)c1-c1ccc(Br)cc1	inactive	–
CCCCc1ccc2c(n1)[C@@H](c1ccc(OC)cc1C[C@H](C)C(=O)O)[C@H](C(=O)O)[C@H]2c1ccc2c(c1)OCO2	inactive	–
CC(=O)Oc1ccccc1C(=O)O	inactive	–
C=CCOC(=O)c1ccccc1C(=O)OCC=C	inactive	–
CCOc1ccc2c(c1)C(C)=CC(C)(C)N2	inactive	–
NS(=O)(=O)c1cc2c(cc1Cl)NCNS2(=O)=O	inactive	–
C=CCc1ccc(O)c(OC)c1	inactive	–
CCCCCCCCCCO	inactive	–
